Measured values reported in PubChem BioAssay AID374 (University of Pittsburgh Molecular Library Screening Center, 2006).
The whole screen tested about 65,000 compounds, of which about 100 (0.15%) were called active. This is one part of a sample in which actives are shown more often than they occur.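 The calls were made as follows: active = inhibition above about 50% (limit read from the data); inconclusive = inhibition over screen mean plus 3 SD, below that limit; inactive = the rest.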

Biological target: Dual specificity protein phosphatase 1 (Homo sapiens) (UniProt P28562)
Assay: blockers of human DUSP1 activity – biochemical, in vitro, primary screen (AID 374);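 also: 0% = DMSO max control wells and 100% = wells with enzyme stopped by NaOH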
Settings: recombinant MKP-1, OMFP hydrolysis fluorescence; stronger effect = higher value;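 compounds tested at a single concentration somewhere between 10 and 100 µM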

Chain of Dual specificity protein phosphatase 1 (Homo sapiens) (P28562 whole entry, looked up): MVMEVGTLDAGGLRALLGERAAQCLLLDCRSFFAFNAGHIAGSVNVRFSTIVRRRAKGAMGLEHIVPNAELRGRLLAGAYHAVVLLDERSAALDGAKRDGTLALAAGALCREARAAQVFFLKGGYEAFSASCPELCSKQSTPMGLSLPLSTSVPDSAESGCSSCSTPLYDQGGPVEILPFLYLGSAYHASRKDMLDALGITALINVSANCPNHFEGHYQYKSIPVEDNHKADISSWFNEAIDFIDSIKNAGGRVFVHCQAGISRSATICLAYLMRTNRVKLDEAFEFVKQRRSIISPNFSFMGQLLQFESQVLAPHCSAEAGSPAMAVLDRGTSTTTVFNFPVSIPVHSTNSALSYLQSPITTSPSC

SMILES	inhibition
COC(=O)C(c1ccccc1)N1CCCCCC1 (stereo not given)	-10.8% (inactive)
CCc1nc2ccccc2c(=O)n1-c1cccc(OC)c1	2.83% (inactive)
CCN(CC)CCOC(=O)c1cc2cc(COC)ccc2o1	2.26% (inactive)
COC(=O)N(c1ccc(OC)cc1)P1(=S)OCCC(C)O1 (stereo not given)	100% (active)
CCOC(=O)c1c(N)n(Cc2ccccc2)c2nc3ccccc3nc12	32.1% (inactive)
